High-throughput results: PubChem, several laboratories
Shown are actives, neighbours in structure and some others; about 1.9% of the full set was active somewhere.
ATG4B inh: ATG4B protease inhibitors, primary screen, biochemical, fluorescence, uHTS. inhibition, % at 8.33 µM. 340,000 tested, 0.51% active. ATG4B cleavage of LC3-PLA2, NBD-HPC fluorescence, 1 h. AID 504462, 2011; in the data active = inhibition above about 40%
Glyco luc inh: increase of ERlucT glycosylation luciferase signal, primary screen, N-linked glycosylation inhibitor project, D54 ERlucT cells, luminescence, set 2; D54 ERlucT glycosylation luciferase reporter, 24 h; percent of 100 nM tunicamycin response; reporter increase, % at 12.5 µM; 360,000 tested, 0.23% active;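 active = mean luciferase reporter signal, scaled so untreated is 0 and the glycosylation-blocking control 100, at or above a set limit in every replicate; inconclusive = mean reaches the limit but not every replicate does; inactive = mean below the limit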;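 also: luciferase carries N-glycosylation sites so blocking glycosylation raises the light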
NSD2 HMT inh: NSD2 histone methyltransferase inhibitors, primary screen, biochemical, AlphaScreen, single concentration, set 2; Histone-lysine N-methyltransferase NSD2 (Homo sapiens), O96028; inhibition, % at 12.5 µM; 310,000 tested, 0.54% active; NSD2 peptide methylation, 120 min; AID 743445, 2014; in the data active = inhibition above about 50%
DSG3 Ab inh: inhibitors of pemphigus antibody binding to DSG3, primary screen, biochemical, bead-based, flow cytometry, scFv-GFP | 310,000 tested, 0.48% active | AID 588358, 2011 | DSG3-coupled beads, scFv-anti-DSG3-GFP binding; hits give low values | binding (percent of control), % at 10 µM | Desmoglein-3 (Homo sapiens), P32926;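 active = binding more than 3 SD below its plate's average and above zero; inconclusive = below that plate limit but binding exactly zero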;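 also: hits lower antibody fragment binding to DSG3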
Vif imaging: HIV Vif self-association inhibitors, primary screen, imaging, HEK293T, single point; HEK293T cells, Vif self-association by quenched fluorescence, 24 h; 340,000 tested, 0.35% active; inhibition, % at 7.49 µM; AID 602346, 2012; in the data active = inhibition above about 50%, passing the limit was not always enough; inconclusive = no clear call, values can overlap the other calls; inactive = below about 31%
CaV13 ICDI inh: Disruptors of the CACNA1D IQ motif to Ca2+-dependent inactivation inhibitor domain association, primary screening, Förster resonance energy transfer in intact living …; HEK cells, CFP/YFP FRET ICDI-IQ, plate reader, 10 min; percent FRET-ratio fall versus neutral wells; inhibition, % at 12.3 µM; 340,000 tested, 0.098% active;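 active = mean replicate inhibition of at least 30% and at least 1% of replicates passing that level; inconclusive = only one of the two criteria is met; inactive = neither criterion is met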
Alpha artifact: AlphaScreen signal interference with preloaded methylated product, dose response, artefact control for NSD2 inhibitor project, biochemical, cherry-picked samples. shares compounds with NSD2 HMT inh. AlphaScreen artifact counterscreen, preloaded methylated H4 peptide. AC35, µM (top dose mostly 10 µM). 1,500 tested, 9.4% active. AID 1053174, 2014; call rule not given here
Of the large screens only hits and unclear results are named; the others gave an inactive call (follow-up assays come after a bar, where shown).

N#CC1=C2SCN(Cc3ccccc3)CN2C(=O)CC1c1ccc2c(c1)OCO2 (stereo not drawn)	none
COCc1[nH][nH]c(=O)c1C=Nc1ccccc1	none (no result: DSG3 Ab inh)
N=C1/C(=C\c2coc3ccc(O)cc3c2=O)C(=O)N=C2SC=CN12	none
CC(=O)Nc1ccc(N=C(C2=C(O)c3ccccc3C2=O)c2ccccc2)cc1	none
CNC(=O)c1cc(C(=O)c2ccc(F)cc2C(F)(F)F)c[nH]1	none
COc1ccc(C)cc1COC(=O)c1[nH]c(C)c(C(C)=O)c1C	NSD2 HMT inh 55 | Alpha artifact inactive
CCN1CCN(c2ccc(S(=O)(=O)N3CCOCC3)cc2NC(=O)c2cc(Cl)nc3ccccc23)CC1	none (no result: Vif imaging)
CCN(CC)c1ccc2c(O)cc(=O)oc2c1	none
Cc1ccccc1C(=O)NNC(=O)CCC(=O)Nc1cccc(Cl)c1C	none
Cc1cc2nn(-c3cccc4ccccc34)nc2cc1NC(=O)c1cccs1	NSD2 HMT inh 126 | Alpha artifact inactive
Cc1ccc(N2CS(=O)(=O)/C(=C/N(C)C)C2=O)cc1	NSD2 HMT inh 64.0 | Alpha artifact inactive
O=C1C(Nc2cccc(O)c2)=C(N2CCCCC2)C(=O)c2ccccc21	NSD2 HMT inh 64 | Alpha artifact inactive
COc1ccc(-c2csc(COC(=O)C(C)(C)C)n2)cc1	none
Cc1ccc(NC(=O)CN(C)CCOc2ccccc2)c([N+](=O)[O-])c1	NSD2 HMT inh 75 | Alpha artifact inactive
COc1ccc(C(=O)N(Cc2cccs2)C2CCS(=O)(=O)C2)cc1 (stereo not drawn)	NSD2 HMT inh 100.2 (no result: DSG3 Ab inh) | Alpha artifact inactive
CCN(CC)C(=O)c1ccc(Oc2ccc([N+](=O)[O-])cc2Cl)cc1	none
CN(C)c1ccc(/C=N/N2C(=O)c3ccccc3C2=O)cc1	none
COc1ccc(C2C(C(=O)c3ccco3)=C(O)C(=O)N2CC2CCCO2)cc1OC (stereo not drawn)	NSD2 HMT inh 62, Vif imaging inconclusive | Alpha artifact inactive
C=CCN1C(c2ccccc2)=CS/C1=C(\C#N)c1nnc2n1CCCCC2	none (no result: NSD2 HMT inh, CaV13 ICDI inh)
c1ccc(CN2CCN(c3nc(-c4ccccc4)nc(-n4ccnc4)n3)CC2)cc1	NSD2 HMT inh 63 (no result: DSG3 Ab inh, CaV13 ICDI inh) | Alpha artifact inactive
Cc1ccc(NC(=O)C(=O)NCCc2c[nH]c3ccccc23)cc1C	none
COc1ccccc1/C=N/Nc1cc(C)nc(N2CCOCC2)n1	NSD2 HMT inh 57 | Alpha artifact inactive
Nc1nc(Nc2ccccc2F)nc(NCc2ccccc2)c1[N+](=O)[O-]	none (no result: DSG3 Ab inh)
Cc1cc(NC(=O)c2cccs2)ncc1NC(=O)C(C)(C)C	none
Cc1csc(SCC(=O)Nc2ccc3c(c2)OCCO3)n1	NSD2 HMT inh 62 | Alpha artifact inactive
Cc1ccnc(SCCn2c(N3CCOCC3)nc3c2c(=O)[nH]c(=O)n3C)n1	none
COC1=CC(=O)C(OC)=C(OC)C1=O	NSD2 HMT inh 101 | Alpha artifact inactive
O=C(CN1CCN(Cc2ccccc2)CC1)NCC1COc2ccccc2O1 (stereo not drawn)	none
CCOC(=O)Cn1ncc(-c2ccccc2)c1N	NSD2 HMT inh 127.9 (no result: DSG3 Ab inh) | Alpha artifact inactive
COc1ccc(C(=O)NC(=S)Nc2ccccc2F)cc1	none
O=S(=O)(c1cc(Br)ccc1Br)N1CCCCCC1	none
C=CCn1c(SCc2c(C)noc2C)nc2ccccc2c1=O	Glyco luc inh inconclusive
O=C1c2ccccc2C(=O)N1CCC(c1ccc(F)cc1)c1ccco1 (stereo not drawn)	NSD2 HMT inh 119 | Alpha artifact inactive
